Sampled rows, rich in hits. Any-hit rate of the full collection: about 11%.
VDR inhibitor – inhibitors of human vitamin D receptor | 0.93% of 400,000 active | VDR-SRC2-3 peptide fluorescence polarization, 2 h | P11473 | Potency, µM, for the others: max response, negative = inhibition, hits mostly inhibitors; note: potency is the fitted concentration of half-maximal effect; % is set by controls: 0 for no effect and ±100 for the full control effect
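Fluorescence polarization assay of small-molecule disruption of VDR binding to coregulator peptide SRC2-3. Compounds and controls pin-transferred, then read after 2 h incubation at ambient room temperature.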
HP1b chromo inh – blocks HP1-beta chromodomain binding to methylated histone tails | P83916 | AlphaScreen HP1-beta / biotin-H3K9me3 peptide binding | Potency, µM (top dose mostly 114 µM), for inactives: at the top dose activity change, negative = inhibition, usual class: inhibitors | 0.56% of 390,000 active; note: potency is the fitted concentration of half-maximal effect; nearly all actives have a fitted effect of over 70% in size
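Compound inhibition of the preformed complex between 50 nM HP1-beta and 50 nM biotinylated H3K9me3 peptide was read by AlphaScreen. Buffer was PBS pH 7.4 with 0.01% Tween-20. Incubations ran 30 min at room temperature, with 10 ug/mL donor/acceptor beads.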
BAZ2B inh – inhibitors of human BAZ2B bromodomain. AlphaScreen BAZ2B-H3K14Ac peptide displacement. Potency, µM (highest dose often 114 µM), for the others: at the top dose activity change, negative = inhibition, actives largely listed as inhibitors. Q9UIF8. 4.4% of 360,000 active; note: potency is the fitted concentration of half-maximal effect; % is set by controls: 0 for no effect and ±100 for the full control effect; nearly all actives have a fitted effect of over 60% in size
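AlphaScreen displacement: compounds (up to 110uM) incubated 30 min at room temperature with a preformed 50 nM BAZ2B/50 nM biotinylated H3K14Ac peptide complex in PBS pH 7.4 with Tween-20. Donor and acceptor beads at 10 ug/mL final added, 20 min light-protected before reading.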
JMJD2A Tudor inh – JMJD2A Tudor domain (human) inhibition | O75164 | AlphaScreen JMJD2A-Tudor / H3K4me3 peptide binding | Potency, µM (top dose mostly 114 µM), without a hit: top-dose activity change, negative = inhibition, actives largely listed as inhibitors | 4.4% of 390,000 active | AID 504339; note: potency is the fitted concentration of half-maximal effect; % is set by controls: 0 for no effect and ±100 for the full control effect; nearly all actives have a fitted effect of over 50% in size
PLK1 PBD inh – inhibitors of human PLK1 polo-box domain binding | 2.8% of 360,000 active | P53350 | Potency, µM, inactives show max response, negative = inhibition, hits mostly inhibitors | Plk1 PBD binding of FITC phosphopeptide, fluorescence polarization | AID 720504; note: potency is the fitted concentration of half-maximal effect; series mostly up to about 57 µM; % is set by controls: 0 for no effect and ±100 for the full control effect; nearly all actives have a fitted effect of over 65% in size
Target sequence (P53350 whole entry, looked up, the tested form may be a part): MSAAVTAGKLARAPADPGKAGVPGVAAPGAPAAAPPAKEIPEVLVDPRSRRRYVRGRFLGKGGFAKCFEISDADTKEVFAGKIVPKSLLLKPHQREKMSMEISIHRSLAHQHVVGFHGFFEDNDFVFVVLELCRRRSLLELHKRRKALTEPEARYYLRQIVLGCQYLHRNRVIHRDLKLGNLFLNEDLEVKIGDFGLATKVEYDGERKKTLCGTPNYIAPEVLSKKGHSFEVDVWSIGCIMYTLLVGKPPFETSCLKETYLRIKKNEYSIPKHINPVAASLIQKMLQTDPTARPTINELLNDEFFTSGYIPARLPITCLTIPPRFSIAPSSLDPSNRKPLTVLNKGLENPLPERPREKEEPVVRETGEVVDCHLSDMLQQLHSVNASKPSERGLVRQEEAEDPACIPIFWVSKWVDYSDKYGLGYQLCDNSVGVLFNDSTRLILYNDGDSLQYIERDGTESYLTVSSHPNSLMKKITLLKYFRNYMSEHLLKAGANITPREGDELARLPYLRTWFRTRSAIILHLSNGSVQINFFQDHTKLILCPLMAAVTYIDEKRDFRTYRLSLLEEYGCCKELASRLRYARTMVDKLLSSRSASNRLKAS
G9a inh – blocks human histone lysine methyltransferase G9a. Q96KQ7. G9a H3K9 monomethylation, AlphaScreen, 2 h. Potency, µM (top dose mostly 102 µM), inactives show top-dose activity, negative = inhibition, usual class: inhibitors. 8.8% of 350,000 active; note: potency is the fitted concentration of half-maximal effect; % is set by controls: 0 for no effect and ±100 for the full control effect; nearly all actives have a fitted effect of over 75% in size
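Compounds were preincubated with 20 nM G9a for 15 min, after which biotinylated H3K9 peptide (500 nM) and SAM (20 uM) started a 2 h room-temperature reaction. Monomethylated product was quantified by antibody-based AlphaScreen chemiluminescence.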
USP1-UAF1 confirm – USP1-UAF1 deubiquitinase inhibition validated | shares compounds with VDR inhibitor | Ub-Rhodamine cleavage, fluorescence kinetic read | 50% of 50 active | Potency, µM (series often up to 114 µM), for the others: at the top dose activity change, negative = inhibition, actives largely listed as inhibitors | AID 540327
VDR confirm – inhibits human vitamin D receptor, primary hit validation; shares compounds with VDR inhibitor; VDR-coactivator inhibition assay, qHTS confirmation; Potency, µM, usual class: inhibitors; 89% of 840 active; AID 602199; note: potency is the fitted concentration of half-maximal effect
VDR FP fluor – VDR (human) coactivator binding inhibition, fluorescein polarization; shares compounds with VDR inhibitor; VDR-coactivator binding, fluorescein fluorescence polarization; Potency, µM (series often up to 57.1 µM), without a hit: top-dose activity change, negative = inhibition, actives largely listed as inhibitors; 48% of 840 active; AID 602200; note: potency is the fitted concentration of half-maximal effect
VDR bla reporter – inhibits human VDR in beta-lactamase reporter cells. VDR beta-lactamase reporter cells, FRET ratio; cells co-treated with VDR agonist LG190178. shares compounds with VDR inhibitor. Potency, µM (series often up to 46.1 µM), for the others: at the highest dose activity change, negative = inhibition, actives largely listed as inhibitors. 23% of 840 active; note: potency is the fitted concentration of half-maximal effect; % is set by controls: 0 for no effect and ±100 for the full control effect
VDR cytotox – cytotoxic in counter-screen for VDR inhibitors; cytotoxicity counter-screen, cell viability, qHTS; Potency, µM (highest dose often 48.3 µM), for the others: at the top dose activity change, negative = cytotoxicity, actives largely listed as cytotoxic; 18% of 840 active; shares compounds with VDR inhibitor;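 note: potency is the fitted concentration of half-maximal effect; plate controls were DMSO for no effect and high-concentration cycloheximide for full effect; nearly all actives have a fitted effect of over 75% in size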
The depositor's hits bear a star; ? = inconclusive; . = not tested or not shown; [ ] = dose if it differs, or a comment. Calls come from the whole dose curve; as a rule, active = well fitted curve in the direction sought with a large enough effect; inconclusive = small, poorly fitted or top-dose-only effect, or another doubt; inactive = no such curve, though single readings can be large; an effect the other way counts as inactive or inconclusive.

SMILES	VDR inhibitor	HP1b chromo inh	BAZ2B inh	JMJD2A Tudor inh	PLK1 PBD inh	G9a inh	VDR confirm	VDR FP fluor	VDR bla reporter	VDR cytotox	others
CCOC(=O)C1CC(c2ccccc2)=NN1c1ccccc1 (stereo not drawn)	.	.	.	.	4%	.	.	.	.	.
O=C(O)CN1C(=O)/C(=C\C(Br)=C\c2ccccc2)SC1=S	35µM*	?	45µM*	?	6µM*	41%[0.501 µM]	?	18%	?	?
COC(=O)[C@H](CCSC)NC(=O)c1cc2c(cn1)[nH]c1ccccc12	25µM*	?	-34%	?	3µM*	1.8µM*	7.5*	?	5%	30%
N[C@@H](Cc1cc(-c2ccc(Cl)cc2Cl)cc(CP(=O)(O)O)c1O)C(=O)O	45µM*	.	.	.	.	.	.	.	.	.	USP1-UAF1 confirm=42µM*
COc1cc(OC)c(OC)cc1/C=N/Nc1ccc(Cl)nn1	8%	-7%	-9%	-12%	-4%	0%	.	.	.	.
Cc1ccc(C(=O)Nc2nc3nc(-c4ccccc4)cc(=O)n3[nH]2)cc1	-3%	64%	?	-2%	-15%	?	.	.	.	.
O=C(COc1ccccc1/C=C\c1[nH]c(=O)[nH]c(=O)c1[N+](=O)[O-])Nc1ccccc1	20µM*	-10%	-8%	-24%	-12%	?	4.2*	?	0%	?
CC1CCc2sc(C(=O)N/N=C/c3ccc([N+](=O)[O-])cc3)cc2C1 (stereo not drawn)	17%	16%	-23%	-13%	-15%	15%	.	.	.	.
COc1cc(O)cc(/C=C/c2ccccc2)c1	8%	4%	.	-17%	-18%	-27%[2.33 µM]	.	.	.	.
COc1cccc(C(=O)C(C#N)=C(SC)SC)c1	40µM*	-22%	-24%	-20%	15µM*	40µM*	11*	?	?	13µM*
COc1cccc(/C=C/C(=O)c2cccc([N+](=O)[O-])c2)c1OC	8.9µM*	-28%	?	?	?	?	3.8*	3.2µM*	?	?
CCC(C)C(NC(=O)OC(C)(C)C)C(=O)NC1COC2CC(n3cc(C)c(=O)[nH]c3=O)OC12 (stereo not drawn)	-14%	40%	.	-6%	.	.	.	.	.	.
O=C(Cc1ccccc1Cl)NC1(O)C(=O)c2ccccc2C1=O	50µM*	49%	0%	-2%	-23%	56µM*	11*	-17%	8%	4%
O=C(Oc1oc(-c2ccco2)nc1C=Nc1ccccc1)c1ccoc1	50µM*	29%	-19%	-24%	4.7µM*	7.1µM*	?	?	?	?
O=C(NCCc1ccccc1)c1ccc2nc(-c3ccco3)c(-c3ccco3)nc2c1	?	?	10µM*	56µM*	?	1.4µM*	3.5*	8.9µM*	-1%	12%
CCC(CO)Oc1cc(NCc2ccccc2)c2ncn(C(C)C)c2c1 (stereo not drawn)	?	14%	.	?	-2%	.	.	.	.	.
Brc1cccc(CNCc2ccncc2)c1	27%	30%	-14%	-12%	-2%	2%	.	.	.	.
Cc1nn(-c2ccccc2)c2nc(C(Cl)(Cl)Cl)[nH]c(=O)c12	-3%	9%	0%	-5%	?	-35%	.	.	.	.
Cc1nc(CC(C)C)cc(C(=O)N2CCCC(CNS(=O)(=O)c3cccs3)C2)n1 (stereo not drawn)	-5%	41%	-14%	-4%	-8%	5%	.	.	.	.
CC1=C(C)CS(=O)N(S(=O)(=O)c2ccccc2)C1 (stereo not drawn)	3.2µM*	30%	3%	-20%	1.5µM*	8.9µM*	3.8*	?	8%	0%
CS(=O)(=O)c1ccc(S(=O)CC(=O)Oc2ccc(Cl)cc2)c([N+](=O)[O-])c1 (stereo not drawn)	3.5µM*	9%	-2%	-5%	3µM*	6.3µM*	2.5*	1.6µM*	18µM*	?
O=C1c2ccccc2CC[C@H]1CNCCc1ccc(O)cc1	3.5µM*	.	.	.	.	.	?	?	-5%	17%
CC(=O)Nc1ccc(C2=NNC(=Nc3cccc(S(=O)(=O)N(C)C)c3)SC2)cc1	?	?	-32%	35µM*	19µM*	25µM*	13*	13µM*	?	?
Cn1c(=O)c2c(nc(NCc3ccccc3)n2C)n(C)c1=O	-4%	21%	3%	-15%	-1%	8%[12.7 µM]	.	.	.	.
Cc1cc(C)c(C#N)c(=N)o1	45µM*	-58%	.	79µM*	4.7µM*	1.8µM*	?	?	-21%	4%
SMILES	VDR inhibitor	HP1b chromo inh	BAZ2B inh	JMJD2A Tudor inh	PLK1 PBD inh	G9a inh	VDR confirm	VDR FP fluor	VDR bla reporter	VDR cytotox	others
COc1ccc(C(=O)n2nnc3ccccc32)cc1OC	50µM*	56%	5%	-7%	9.5µM*	45µM*	?	?	33%	1%
COC(=O)c1ccc(CNC(=O)COC(=O)c2ccccc2-c2ccccc2)cc1	-23%	45%	-4%	-3%	3%	-3%	.	.	.	.
Cc1ccc(NC(=O)c2c(NC(=O)c3ccco3)sc3c2CCC(C(C)(C)C)C3)c(C)c1 (stereo not drawn)	-5%	21%	7%	-10%	.	-7%[59 µM]	.	.	.	.
O=C(Oc1oc(-c2ccco2)nc1C=Nc1ccccc1)c1ccco1	28µM*	33%	-5%	-14%	3µM*	?	6*	?	?	-10%
CCc1nc(SCC(=O)N2CCC(C)CC2)c2c(=O)n(C)c(=O)n(C)c2n1	-2%	38%	11%	-6%	-8%	4%[59 µM]	.	.	.	.
CN1C(=O)/C(=C/c2cccc([N+](=O)[O-])c2)C(=O)N1c1ccccc1	32µM*	3%	-34%	?	2.4µM*	14µM*	13*	?	-7%	-3%
